Test results reported in ChEMBL document CHEMBL3433997, “St. Jude Leishmania screening dataset” (2016).

Columns and labels:
Assay type in all cases: functional
[1] = target: Solute carrier family 2, facilitated glucose transporter member 1 (Homo sapiens) (UniProt P11166); test: ST_JUDE_LEISH: Cytotoxicity at 2uM final concentration against transgenic Leishmania Mexicana promastigotes LmGLUT1 that are glucose transport deficient and complemented with the human glucose transporter GLUT1. Activity is measured by DNA content using SYBR green in vitro
Sequence of Solute carrier family 2, facilitated glucose transporter member 1 (Homo sapiens) (P11166 whole entry): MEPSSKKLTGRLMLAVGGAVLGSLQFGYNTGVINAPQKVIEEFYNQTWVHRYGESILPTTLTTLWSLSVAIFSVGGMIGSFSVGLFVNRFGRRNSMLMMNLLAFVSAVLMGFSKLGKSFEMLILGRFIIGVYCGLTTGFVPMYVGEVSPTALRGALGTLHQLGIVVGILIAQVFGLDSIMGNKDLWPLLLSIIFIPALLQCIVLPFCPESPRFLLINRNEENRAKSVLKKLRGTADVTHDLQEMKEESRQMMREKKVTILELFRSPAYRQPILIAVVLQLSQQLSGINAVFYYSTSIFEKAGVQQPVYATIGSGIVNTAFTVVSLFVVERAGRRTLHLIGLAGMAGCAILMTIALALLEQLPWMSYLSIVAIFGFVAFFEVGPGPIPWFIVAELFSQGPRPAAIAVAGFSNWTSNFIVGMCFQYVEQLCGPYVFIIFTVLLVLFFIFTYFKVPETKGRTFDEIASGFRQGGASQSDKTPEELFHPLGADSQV

[2] = target: Hexose transporter 1 (Plasmodium falciparum) (UniProt O97467); test: ST_JUDE_LEISH: Cytotoxicity at 2uM final concentration against transgenic Leishmania Mexicana promastigotes LmPfHT that are glucose transport deficient and complemented with the Plasmodium falciparum hexose transporter. Activity is measured by DNA content using SYBR green in vitro
[3] = target: Glucose transporter (Leishmania mexicana) (UniProt O61059); test: ST_JUDE_LEISH: Cytotoxicity at 2uM final concentration against transgenic Leishmania Mexicana promastigotes LmGT2 that are glucose transport deficient and complemented with the L. Mexicana glucose transporter 2. Activity is measured by DNA content using SYBR green in vitro

SMILES	inhibition [1]	inhibition [2]	inhibition [3]
COc1ccc(Cn2ncc3c4c(N)nc(N)nc4ccc32)cc1OC	86.6%	82.8%	73%
Cc1cccc2nc(-c3cccc(-c4ccc(NC(=O)Nc5ccc6c(c5)OCO6)cc4)c3)[nH]c12	1.72%	0.05%	2.58%
N=C(N)Nc1nc(-c2cccc(NC(=O)CCCCCCCON3C(N)=NC(N)=NC34CCCCC4)c2)cs1	2.45%	4.13%	3.75%
C[C@H](Cc1ccc(Oc2ccc(C[C@@H](C)NC[C@H](O)c3cccc(Cl)c3)cc2)cc1)NC[C@H](O)c1cccc(Cl)c1	106%	104%	102%
O=C(Nc1cccc(-c2ccc(-c3nc4ccccc4[nH]3)cc2)c1)c1cccnc1	6.47%	0.4%	-0.92%
COc1ccc(NC(=O)/C=C/c2cc(Br)ccc2F)cc1OCCN(C(C)C)C(C)C	0.52%	0.38%	0.14%
O=C(Nc1ccc(-c2cncc(NCCCN3CCCC3)c2)cc1)c1ccccc1	1.36%	1.48%	1.55%
CC(ON1C(N)=NC(N)=NC1(C)C)c1ccccc1 (configuration not stated)	5.91%	4.22%	6.95%
Cc1cc(-c2nc3ccc(C(=O)NCc4ccccc4)cc3n2C2CCN(C(=O)c3ccc(-c4ccccc4)cc3)CC2)ccn1	1.02%	-0.07%	1.94%
CN(C)CCCN(C)c1cccc2c1nc(-c1cccnc1)n2CCNCc1ccccc1	6.47%	7.52%	1.45%
O=C(C1CCN(c2nnnn2-c2ccccc2)CC1)N1CCc2ccccc2C1	13%	15.6%	14.1%
O=C(NCCc1ccccc1)N(Cc1ccccc1-c1cccc(CNCCc2ccccc2)c1)C1CCN(Cc2ccccc2)CC1	2.61%	1.06%	5.48%
COc1ccc(CN2CCCN(Cc3cccc(C(=O)Nc4ccc(C(C)(C)C)cc4)c3)CC2)cc1	7.71%	5.46%	3.17%
Cc1[nH]cnc1-c1cccc(NC(=O)c2cc3ccccc3s2)c1	-1.01%	-1.53%	-0.35%
CCOc1ccc2c(=NN=Cc3cccc(OC)c3OC)cc(C)[nH]c2c1	4.91%	5.53%	6%
Cc1cccc2nc(-c3cccc(-c4ccc(NC(=O)CS(C)(=O)=O)cc4)c3)[nH]c12	-0.47%	3.33%	3.81%
Cc1c(-c2ccccc2)ccc2[nH]cc(CC#N)c12	1.56%	3.54%	0.3%
CC(C)Nc1cc(C(=O)N[C@@H](Cc2ccccc2)[C@H](O)CNC2CCCCC2)cc(N2CCCCS2(=O)=O)c1	0.23%	3.37%	7.2%
CC1CCN(CC[C@H]2CCCN2S(=O)(=O)c2cccc(NC(=O)c3cc4ccccc4s3)c2)CC1	4.95%	6.97%	3.15%
OC(CNc1ccnc(Nc2cccc(Cl)c2)n1)c1cccc(F)c1 (configuration not stated)	3.71%	4.41%	-3.09%
CCC[C@@H]([C@@H](CC1CCCCC1)C(=O)N[C@H](C(=O)Nc1nccs1)[C@@H](C)OCc1ccccc1)N(O)C=O	6.17%	3.62%	2.53%
Nc1ccc2[nH]cc(C3CCN(CC4CCC(NC(=O)/C=C/c5ccc(Cl)c(Cl)c5)CC4)CC3)c2n1 (configuration not stated)	-2.2%	-0.28%	-4.12%
c1ccc2c(C3CCN(CCCCOc4ccc5c(c4)CCN(CC4CC4)CC5)CC3)c[nH]c2c1	70.5%	43.6%	6.07%
CCN1CCC(N(Cc2ccc(-c3ccc(C(F)(F)F)cc3)o2)C(=O)Cn2c(CCc3cccc(F)c3F)nc(=O)c3ccccc32)CC1	11.3%	10.6%	11.7%
CC/N=C(/NCCCCCCN/C(=N/CC)NCc1ccccc1)NCc1ccccc1	0.49%	-0.55%	-2.09%

SMILES	inhibition [1]	inhibition [2]	inhibition [3]
CCNc1cc(C)nc(Nc2ccccc2)n1	15.2%	5.92%	3.47%
CCCCCCCN1CCC(CC(=O)Nc2ccnc3ccc(OC)cc23)C(CC)C1 (configuration not stated)	-2.12%	-1.03%	-0.31%
Cc1n[nH]c2ccc(-c3cc(OC[C@@H](N)Cc4ccccc4)cnc3-c3ccc(OCc4cccc(F)c4)cc3)cc12	-0.24%	0.68%	-0.73%
CN(C)CC1c2[nH]c3ccccc3c2CCN1C(=O)Nc1ccc(Cl)c(Cl)c1 (configuration not stated)	5.56%	7.79%	5.8%
O=C(Nc1cccc(-c2ccc(-c3nc4cc(C(F)(F)F)ccc4[nH]3)cc2)c1)Nc1ccc(F)c(F)c1F	-0.86%	0.2%	0.37%
Cc1cc(CNCCCCCCNCc2ccc(-c3ccccc3)cc2)ccc1O	7.54%	7.79%	4.84%
Cc1cc(NC2CCN(CC3CCCCC3)C2)nc(Nc2ccc(Cl)cc2)n1 (configuration not stated)	3.89%	3.7%	2.63%
Cc1cccc2nc(-c3cccc(-c4ccc(NC(=O)c5cnccc5C(F)(F)F)cc4)c3)[nH]c12	1.18%	-0.42%	3.44%
Cc1cc(NC(=O)Nc2ccc(C(C)C)cc2)c2ccccc2n1	0.71%	3.51%	-0.45%
CCCNC(=O)Nc1cc2cc(-c3ccc(CN4CCCC4)cc3)ccc2n2c(C)nnc12	4.57%	3.01%	-1.87%
Cc1cccc(S(=O)(=O)Nc2cccc(CCN3CCC(N4CCCCC4)CC3)c2)c1	3.99%	-1.11%	0.97%
Cc1cc([N+](=O)[O-])ccc1N1CCN(CCCCNC(=O)c2ccc(NC(=O)c3ccc(Cl)cc3)cc2)CC1	4.75%	4.19%	4.35%
NC(=O)c1cccc(CNCc2ccc(-c3cccc(-c4nc5ccccc5[nH]4)c3)cc2)c1	5.8%	5.87%	5.4%
O=C(C=Cc1ccc(Cl)c(Cl)c1)NC1CCN(CCc2ccccc2)CC1	0.9%	1.06%	-4.41%
Cc1cc(=O)c2cc(Oc3cccc(OC(F)(F)F)c3)ccc2[nH]1	1.1%	2.75%	4.49%
Cc1onc(-c2ccccc2)c1-c1nc(NCc2ccccc2Cl)no1	2.36%	2.64%	1.32%
COc1ccc2nc(C)cc(Nc3ccc(Oc4ccc(Br)c5ccccc45)c(Cl)c3)c2c1	9.47%	8.7%	3.21%
CC(Cl)=CCc1c(C)nc2c(ccc3ccccc32)c1O	4.44%	3.06%	3.58%
COc1ccccc1C1CCN(C2CCC(NC(=O)/C=C/c3ccc(OC(F)(F)F)cc3)CC2)CC1 (configuration not stated)	0.94%	1.54%	2.36%
Cc1cccc2nc(-c3cccc(-c4ccc(NC(=O)C5CCCO5)cc4)c3)[nH]c12 (configuration not stated)	6.93%	3.31%	2.04%
Cc1cc2nc(-c3ccc(SCC(=O)Nc4ccc5c(c4)OCCO5)nc3)[nH]c2cc1C	0.8%	-0.74%	-4.17%
COc1ccccc1C1CC(c2ccccc2)=NN1C(=O)c1ccco1 (configuration not stated)	-0.28%	-0.6%	-4.34%
COc1ccc(CNc2ccc3nc(N)nc(N)c3c2)cc1	-2.31%	1.62%	-1.87%
COc1ccccc1CNC(=O)c1nn(-c2ccc(Cl)cc2)c(=O)c2ccccc12	4.66%	4.83%	3.54%
